Assay results reported in PubChem BioAssay (NCATS).
Results filed as inconclusive are left out. Active and inactive are the calls of the source. The call rests on the fitted dose curve; in most records, active means well fitted curve in the direction sought with a large enough effect; inconclusive means small, poorly fitted or top-dose-only effect, or another doubt; inactive means no such curve, though single readings can be large; an effect the other way counts as inactive or inconclusive.

What was measured:
[1] = tested on: TAB165; assay: qHTS profiling for inhibitors of Plasmodium falciparum proliferation (AID 504749);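 further: 0% = DMSO vehicle and full inhibition = artemisinin control; nearly all actives have a fitted effect of over 60% in size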; settings: P. falciparum in erythrocytes, SYBR Green DNA, 72 h; series mostly up to 28.7 µM
Procedure, shortened: (§1)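 Parasite proliferation within erythrocytes, 72 h exposure. Endpoint: SYBR Green I fluorescence after overnight lysis at room temperature. Controls: 0.29 uM artemisinin, DMSO.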

[2] = tested on: W2; assay: as above; settings: P. falciparum in erythrocytes, SYBR Green DNA, 72 h; series mostly up to 28.7 µM
Procedure, shortened: as §1

[3] = tested on: CRL-7250; assay: Cytotoxic Profiling of Annotated Libraries Using Quantitative High-Throughput Screening (AID 1296008); settings: Five cell lines viability, CellTiter-Glo ATP luminescence, 48-72 h; max response: stronger effect = lower value; further: nearly all actives have a fitted effect of over 60% in size; on max response: on the % scale 0 is the no-effect control and ±100 the full control effect
Procedure, shortened: (§2)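 Compounds were pin-transferred onto cells and incubated 48 or 72 hr at 37 degree Celsius, 95% humidity. CellTiter-Glo was added, plates sat 10 min at room temperature, then ATP-coupled luminescence was imaged as the viability read-out.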

[4] = tested on: HEK293; assay: as above; settings: Five cell lines viability, CellTiter-Glo ATP luminescence, 48-72 h; max response: stronger effect = lower value
Procedure, shortened: as §2

[5] = tested on: HaCat; assay: as above; settings: Five cell lines viability, CellTiter-Glo ATP luminescence, 48-72 h; max response: stronger effect = lower value
Procedure, shortened: as §2

[6] = tested on: KB-3-1; assay: as above; settings: Five cell lines viability, CellTiter-Glo ATP luminescence, 48-72 h; max response: stronger effect = lower value
Procedure, shortened: as §2

[7] = tested on: NIH3T3; assay: as above; settings: Five cell lines viability, CellTiter-Glo ATP luminescence, 48-72 h; max response: stronger effect = lower value
Procedure, shortened: as §2

[8] = tested on: HEK293T; assay: qHTS assay to identify novel small-molecules to repurpose for Merkel cell carcinoma treatment (AID 1296009); settings: MCC and control cell lines, CellTiter-Glo viability, 72 h; at 44.8 µM (top of the series) unless noted; further: nearly all actives have a fitted effect of over 60% in size
Procedure, shortened: (§3)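 qHTS format: cells treated with library compounds in DMSO across 8 (NPC) or 11 (MIPE) concentrations. Readout after 72 hr at 37 degree celsius was CellTiter-Glo luminescence.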

[9] = tested on: MCC-13; assay: as above; settings: MCC and control cell lines, CellTiter-Glo viability, 72 h; series mostly up to 46 µM
Procedure, shortened: as §3

[10] = tested on: MKL-1; assay: as above; settings: MCC and control cell lines, CellTiter-Glo viability, 72 h; series mostly up to 46 µM
Procedure, shortened: as §3

[11] = tested on: MKL-2; assay: as above; settings: MCC and control cell lines, CellTiter-Glo viability, 72 h; series mostly up to 46 µM
Procedure, shortened: as §3

[12] = tested on: NIH3T3; assay: as above; settings: MCC and control cell lines, CellTiter-Glo viability, 72 h; at 44.8 µM (top of the series) unless noted
Procedure, shortened: as §3

[13] = tested on: UISO; assay: as above; settings: MCC and control cell lines, CellTiter-Glo viability, 72 h; series mostly up to 46 µM
Procedure, shortened: as §3

[14] = tested on: WaGa; assay: as above; settings: MCC and control cell lines, CellTiter-Glo viability, 72 h; series mostly up to 46 µM
Procedure, shortened: as §3

[15] = tested on: C33A; assay: Primary qHTS to identify gynecologic anti-cancer compounds using libraries of approved drugs and bioactive compounds (AID 1345084); settings: Gynecologic cancer cell panel viability, ATPlite luminescence, 48 h; series mostly up to 57.5 µM; further: on the % scale 0 is the no-effect control and ±100 the full control effect; nearly all actives have a fitted effect of over 55% in size
Procedure, shortened: (§4)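 Cells, 1,000 per well, were allowed to settle for 16 h at 37 C before compound addition. Five concentrations were tested for 48 h, and viability was read by ATPlite luminescence after 15 min at room temperature.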

[16] = tested on: CASKI; assay: as above; settings: Gynecologic cancer cell panel viability, ATPlite luminescence, 48 h; series mostly up to 57.5 µM
Procedure, shortened: as §4

[17] = tested on: Es-2; assay: as above; settings: Gynecologic cancer cell panel viability, ATPlite luminescence, 48 h; series mostly up to 57.5 µM
Procedure, shortened: as §4

[18] = tested on: MCC-26; assay: qHTS assay to identify novel small-molecules to repurpose for Merkel cell carcinoma treatment (AID 1296009); settings: MCC and control cell lines, CellTiter-Glo viability, 72 h; series mostly up to 46 µM; further: nearly all actives have a fitted effect of over 60% in size
Procedure, shortened: as §3

[19] = tested on: HACAT; assay: as above; settings: MCC and control cell lines, CellTiter-Glo viability, 72 h; at 44.8 µM (top of the series) unless noted
Procedure, shortened: as §3

[20] = tested on: CAOV3; assay: Primary qHTS to identify gynecologic anti-cancer compounds using libraries of approved drugs and bioactive compounds (AID 1345084); settings: Gynecologic cancer cell panel viability, ATPlite luminescence, 48 h; series mostly up to 57.5 µM; further: on the % scale 0 is the no-effect control and ±100 the full control effect; nearly all actives have a fitted effect of over 55% in size
Procedure, shortened: as §4

N[C@@H](CSCCCO)C(=O)O
inactive: Potency [1] | Potency [2] | max response [3] -1.84% | outcome [4] | max response [5] 2.87% | max response [6] -1.02% | outcome [7] | outcome [8] inactive [at 17.4 µM] | Potency [9] | Potency [10] | Potency [11] | outcome [12] inactive [at 17.4 µM] | Potency [13] | Potency [14] | Potency [15] | Potency [16] | Potency [17]

CCCCN(CCCC)CCCOC(=O)c1ccc(N)cc1
inactive: Potency [1] | outcome [3] | outcome [4] | max response [5] -1.28% | max response [6] -15.2% | outcome [7] | outcome [8] | Potency [9] | Potency [18] | Potency [10] | Potency [11] | outcome [12] | Potency [13] | Potency [14] | Potency [15] | Potency [16] | Potency [17]

CC[C@@]1(c2ccccc2)NC(=O)N(C)C1=O
inactive: Potency [1] | Potency [2] | max response [3] -4% | outcome [4] | outcome [5] | max response [6] 31.6% | max response [7] 1.13% | outcome [19] | outcome [8] | Potency [9] | Potency [10] | Potency [11] | Potency [13] | Potency [14] | Potency [15] | Potency [20] | Potency [16] | Potency [17]

COc1ccc2cc1Oc1cc3c(cc1OC)CC[N+](C)(C)[C@H]3Cc1ccc(cc1)Oc1c(OC)c(OC)cc3c1[C@@H](C2)[N+](C)(C)CC3
inactive: outcome [3] | outcome [4] | max response [5] 0.882% | max response [6] 0.968% | outcome [7] | outcome [8] | Potency [9] | Potency [10] | Potency [11] | outcome [12] | Potency [13] | Potency [14] | Potency [15] | Potency [20] | Potency [16] | Potency [17]

C[C@@H]1CCN(C(=O)[C@H](CCCN=C(N)N)NS(=O)(=O)c2cccc3c2NC[C@H](C)C3)[C@@H](C(=O)O)C1
inactive: max response [3] 0.468% | outcome [4] | max response [5] 0.409% | max response [6] 1.81% | outcome [7] | outcome [8] | Potency [9] | Potency [18] | Potency [10] | Potency [11] | outcome [12] | Potency [13] | Potency [14] | Potency [15] | Potency [20] | Potency [16] | Potency [17]

CC1(C)S[C@@H]2[C@H](NC(=O)Cc3ccccc3)C(=O)N2[C@H]1C(=O)O (tested in a mixture with another compound)
inactive: outcome [3] | outcome [4] | max response [5] -1.15% | max response [6] 9.18% | outcome [7] | outcome [8] | Potency [9] | Potency [18] | Potency [10] | Potency [11] | outcome [12] | Potency [13] | Potency [14] | Potency [15] | Potency [16] | Potency [17]

C[C@H](NC(CCc1ccccc1)C(=O)O)C(=O)N1CCC[C@H]1C(=O)O (stereo partly specified)
inactive: outcome [3] | max response [4] 3.49% | outcome [5] | max response [6] -16.2% | max response [7] 1.23% | outcome [19] | Potency [9] | Potency [18] | Potency [10] | Potency [11] | Potency [13] | Potency [14] | Potency [15] | Potency [20] | Potency [16]
